The source of these data is PubChem BioAssay AID1347416 (National Center for Advancing Translational Sciences (NCATS), 2020).

The structures appear in SMILES notation. The whole screen tested about 4,100 compounds, of which about 1,600 (39%) were called active. About 25% were inconclusive and are not listed. The list shows a part of the results. A number with no mark means an inactive call. Calls follow the shape of the dose curve; as a rule, active = well fitted inhibition curve with a large enough effect; inconclusive = small, poorly fitted or top-dose-only effect; inactive = no such curve, though single readings can be large or run the other way.
% is scaled to controls: 0 for no effect and ±100 for the full control effect; potency is read from the fitted curve at half-maximal effect.

The experiment can be described thus: qHTS Validation assay for Inhibitors of Plasmodium falciparum Dd2 growth in vitro. Also: nearly all actives have a fitted effect of over 70% in size. Conditions: P. falciparum Dd2 in RBCs, SYBR Green growth, 72 h; series mostly up to 28.7 µM; activity change, negative = inhibition: at the top concentration. Summed up: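 P. falciparum Dd2-infected red blood cells (2.5% hematocrit, 0.3% parasitemia) grown 72 h at 37 °C under 5% O2 with compounds in a titration, 29 uM to 0.5 nM final. Growth read as SYBR Green-1 fluorescence after ~16 h lysis; artesunate 300 nM as positive control.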
(qHTS replaces the single test concentration by a dilution series.)
In the case of `CC(=O)Nc1ccc(NC(=O)c2c(C)oc3ccn(Cc4ccc(F)cc4)c(=O)c23)cc1`, the Potency was 10.6 µM (active).
The same measure, in the same setting: with `Cc1ccccc1Nc1nc(-c2cccnc2)cs1` the figure was 9.44 µM (active).
Regarding `O=C1CCC2(CCN1)CCN(S(=O)(=O)c1cccnc1)CC2`, the “activity change, negative = inhibition” value is 0.806%.
Turning to `CCC(=O)C1=C(c2ccc(OC)c(OC)c2)N(C(=O)CC)n2c(CC)nnc2S1`, the Potency is 4.73 µM (active).
As for `Cc1csc(Nc2ccc3c(n2)CN(Cc2ccccc2C)C(=O)CO3)n1`, the Potency was 19.3 µM (active).
The same measure, in the same setting: the same measure for `O=C(Nc1ccc(C(F)(F)F)cc1)N1CCN(c2ccnc3cc(Cl)ccc23)CC1`: 5.31 µM (active).
In the case of `CCOc1c(CNCCSc2nnnn2C)cccc1OC`, the “activity change, negative = inhibition” value was -28%.
As to `CCc1ccc(CNC(=O)c2cc3cc4ccc(OC)cc4nc3o2)cc1`, the “activity change, negative = inhibition” value was 12.9%.
Still for that read-out and setting: the same measure for `Cc1ccc(CC(=O)NCc2nnc3c(-c4nc(C(C)C)no4)cccn23)cc1`: 2.86%.
Take `C=CCCC(CN1CCCC1)Oc1ccc(C(=O)N2CCCC2)cn1` (stereo not drawn): the Potency was 13.3 µM (active).
Regarding `CCCn1ccc2sc(C)c(C(=O)O)c2c1=O`, the “activity change, negative = inhibition” value was 8.71%.
The same measure, in the same setting: the same measure for `CC(=O)N1CCC(Cc2ncc(C)n2CC2CC2)C1` (stereo not drawn): 13.1%.
Turning to `Cc1ccc(-n2nc3n(c2=O)CCN(C(=O)c2cccc(Cl)c2)C3)cc1`, the “activity change, negative = inhibition” value is 67.3%.
With `CCCC(=O)NCCc1noc(-c2ccccc2)n1`, the “activity change, negative = inhibition” value was 30.7%.
Same read-out and setting: with `CCN(CC)C(=O)C(C)[C@@H]1CC[C@@]2(C)CC[C@H](NC(=O)c3cnccn3)[C@@H](C)[C@@H]2[C@H]1O` (stereo partly drawn) the figure was -37% [at 43.1 µM].
On to `O=C(c1ccc2c(Cl)c3c(nc2c1)CCCC3)N1CCN(c2cccc(C(F)(F)F)c2)CC1`, for which the “activity change, negative = inhibition” value is 10.1%.
In the case of `CC(C)(C)CC(=O)N1CCC(N2C(=O)CCC2C(=O)NCc2ccccc2)CC1` (stereo not drawn), the “activity change, negative = inhibition” value was 12.3%.
Consider `CC(=O)C1=C(c2ccc(Br)cc2)N(C(C)=O)n2c(nnc2C2CCCCC2)S1`, for which the Potency is 2.99 µM (active).
With `O=C(c1nnc(CN2CCC(F)(F)CC2)n1-c1cccnc1)N1CCC[C@@H]1C(c1ccccc1)c1ccccc1`, the Potency was 15 µM (active).
Still for that read-out and setting: with `CCOc1ccccc1NC(C)C(=O)Nc1cc(C(F)(F)F)ccc1N1CCOCC1` (stereo not drawn) the figure was 2.66 µM (active); with `O=C(NCCCN1CCCC1)c1ccc2c(c1)N(S(=O)(=O)c1ccccc1F)CC2`, 9.44 µM (active).
With `COC(=O)c1cc(O)cc(OC)c1Oc1cc(C)cc(O)c1C(=O)O`, the Potency is 4.22 µM (active).
As to `CCCCCCSc1ccc([C@H]2N[C@@](Cc3ccccc3)(C(=O)OC)[C@H]3C(=O)N(C)C(=O)[C@@H]23)cc1`, the Potency is 4.73 µM (active).
Same read-out and setting: with `CCC(C)(C)n1nnnc1C(c1cc2cccc(C)c2[nH]c1=O)N1CCN(C(=O)c2ccco2)CC1` (stereo not drawn) the figure was 6.68 µM (active); with `CCCCC(O)(c1ccc(F)cc1)C(CN1CCOCC1)c1ccc(Cl)cc1` (stereo not drawn), 5.96 µM (active); with `COc1ccc2nc(C)cc(NCc3cccc(C(F)(F)F)c3)c2c1`, 2.11 µM (active).
The same measure, in the same setting: the same measure for `COc1ccccc1NC(=O)N1CC(=O)Nc2sc3c(c2C1c1ccccc1)CCCC3` (stereo not drawn): 15 µM (active); for `CCOc1ccccc1NC(=O)Nc1ccc2nc(N3CCN(C)CC3)cc(C)c2c1`: 1.33 µM (active); for `COc1ccc(S(=O)(=O)N2CCCCCC2)cc1NC(=O)c1c2c(nc3ccccc13)CCN(Cc1ccccc1)C2`: 4.73 µM (active).
With `Cc1c(Cl)cccc1Nc1nn2c(=O)c3ccc(C(=O)NCCc4ccccc4)cc3nc2s1`, the Potency is 7.5 µM (active).
On to `CC(C)CCNC(=O)c1ccc2c(c1)CC(=O)N2Cc1ccccc1`, for which the “activity change, negative = inhibition” value was 1.52%.
With `COc1ccc(CN2CCCC(N3CCc4ccccc4C3)C2)c(O)c1` (stereo not drawn), the Potency is 2.99 µM (active).
On to `COc1ccc(C2=NOC3(CCN([S+](=O)([O-])c4cccc(OC)c4)C3)C2)cc1` (stereo not drawn), for which the “activity change, negative = inhibition” value was 7.53%.
Still for that read-out and setting: the same measure for `CC(C)COC(=O)/C(C#N)=C\c1ccc(-c2ccccc2Cl)o1`: 21.3%.
With `CCOCc1cnc(C)nc1NCC(=O)c1c(C)[nH]c2cc(C)ccc12`, the Potency is 4.22 µM (active).
For `Cc1nn2c3c(cnc2c1-c1ccccc1)C(=O)CC(c1ccco1)C3` (stereo not drawn), the Potency is 9.44 µM (active).
On the same count and under the same terms, the same measure for `Cc1nn2c(c1-c1ccccc1-c1ccccc1)N(Cc1cccc(O)c1)CCC2`: 4.85 µM (active); for `OC(CNCC1CCCO1)Cn1c2ccc(Cl)cc2c2cc(Cl)ccc21` (stereo not drawn): 1.19 µM (active).
For `Cc1ccc(S(=O)(=O)N[C@@H]2CN(C)C[C@H]2CN(C)C)cc1F`, the Potency was 15 µM (active).
Take `COc1ccccc1C(=O)N1CCC2(CC1)OC(=O)N(Cc1ccccc1C#N)C2(C)c1ccccc1` (stereo not drawn): the Potency was 15 µM (active).
Same read-out and setting: the same measure for `C=C(C)CSc1nc2sc3c(c2c(=O)n1C1CCCCC1)CCN(C)C3`: 2.37 µM (active).
Consider `Cc1ccncc1C(=O)NCC(=O)N1CCCCCNC(=O)CC1c1ccccc1` (stereo not drawn), for which the “activity change, negative = inhibition” value was 1.1%.
Turning to `CC1C(=O)C(C)C(c2cc(Cl)ccc2O)NC1c1cc(Cl)ccc1O` (stereo not drawn), the Potency was 6.68 µM (active).
The same measure, in the same setting: with `CCOC(=O)c1c(CN2CCCCC2)n(C)c2cc(Br)c(O)cc12` the figure was 7.5 µM (active).
On to `CCC(C)NC(=O)N1CC(c2nc(CCOCC3CCOCC3)no2)C1` (stereo not drawn), for which the “activity change, negative = inhibition” value is 22.5%.
On the same count and under the same terms, the same measure for `Cn1cc(C(NS(=O)(=O)c2cccc3c2OCCO3)C2CC(O)C2)cn1` (stereo not drawn): 14.4%.
With `Cc1cn2nc(C(=O)NCc3ccccn3)cc2c(=O)[nH]1`, the “activity change, negative = inhibition” value was 6.06%.
On to `CCOc1ccc(NS(=O)(=O)c2csc(C(N)=O)c2)cc1`, for which the Potency was 7.5 µM (active).
